In the supplement of paper PMC4723716:
± gives the uncertainty stated by the source. In all, about 9,900 compounds were measured (“viability index relative to DMSO control”: median about 1, lowest 2% from about 0.85 on). The sample as a whole holds a higher share of the lowest values than the screen did.

System: Plasmodium falciparum NF54 stage V gametocytes
Test: viability index relative to DMSO control (fraction); higher = less gametocyte killing
Conditions: 2.5 µM, incubation time: 72 h
Description: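 Broad DOS informer set and blood-stage-active DOS compounds screened in duplicate at 2.5 µM against P. falciparum NF54 stage V gametocytes with the serum-free one-step SaLSSA (1536-well): 72 h at 37 °C under low oxygen, then saponin lysis and MitoTracker Red CMXRos staining, with high-content imaging. Viability index = viable-object count divided by the plate mean of DMSO wells (0 = killed, about 1 = inactive).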

[1] = library set: Broad Institute DOS

Compound	viability index [1]	viability index (library set: Broad Institute Blood Stage)
COc1ccc(NC(=O)N2CCCCN3[C@@H](CO)[C@@H](c4ccc(-c5ccccc5F)cc4)[C@@H]3C2)cc1	0.993 ± 0.011	–
COc1ccccc1C#Cc1ccc([C@@H]2[C@@H](C#N)N(C(=O)C3CCC3)[C@H]2CO)cc1	1.03 ± 0.022	–
O=C(C1CC1)N1C[C@@H]2N[C@H](C1)[C@@H]2c1ccc(-c2ccccc2F)cc1	–	0.988 ± 0.046
CC(C)(C)S(=O)N1Cc2cc(C(=O)N3CCN(Cc4ccccc4)CC3)nc(-c3cccc(-c4cc5ccccc5o4)c3)c2[C@H]1CCO (stereo partly specified)	0.7362 ± 0.0068	–
C[C@@H]1C/C=C/C[C@H](c2cccc(Cl)c2)NC(=O)[C@@H](Cc2ccccc2)N(C)C(=O)c2ccccc2O1.C[C@@H]1C/C=C\C[C@H](c2cccc(Cl)c2)NC(=O)[C@@H](Cc2ccccc2)N(C)C(=O)c2ccccc2O1	0.9516 ± 0.0088	–
CCC(=O)N1[C@@H](CO)[C@@H]2c3ccccc3N(C(=O)Nc3ccc(Cl)cc3)C[C@@H]21	1.1 ± 0.044	–
C[C@@H]1CN([C@@H](C)CO)C(=O)c2ccccc2-c2ccccc2CO[C@H]1CN(C)C(=O)c1cc(Cl)cc(Cl)c1	0.937 ± 0.19	–
CO[C@H]1CN(C)C(=O)c2ccc(NC(=O)c3cc(C)on3)cc2OC[C@H](C)NC[C@H]1C	0.98 ± 0.029	–
N#C[C@H]1[C@@H](c2ccc(C#Cc3cccc(F)c3)cc2)[C@@H](CO)N1C(=O)C1CCOCC1	1.05 ± 0.058	–
O=C(Nc1cc(F)ccc1F)N1CCCCN2[C@H](C1)[C@H](c1ccc(C3=CCCCC3)cc1)[C@@H]2CO	1.04 ± 0.075	–
C/C=C/c1ccc([C@@H]2[C@@H](CO)N3C(=O)CN(S(=O)(=O)c4ccccc4)C[C@@H]23)cc1	0.777 ± 0.16	–
C[C@@H]1CN([C@@H](C)CO)C(=O)c2ccccc2-c2ccccc2CO[C@@H]1CN(C)C(=O)[C@@H]1CCCN1C	0.936 ± 0.093	–
COc1ccc2c3c([C@H](CO)NC[C@]33CN(Cc4ccc(cc4)-c4ccccn4)C3)n(C)c2c1	0.934 ± 0.11	–
COc1ccc2c3c([C@H](CO)N(C[C@]33CN(C3)C(=O)CC3CC3)C(=O)C3CCCC3)n(C)c2c1	0.897 ± 0.036	–
COc1ccc(C#Cc2cccc(-c3nc(C(=O)N4CCN(Cc5ccccc5)CC4)cc4c3[C@@H](CCO)N(S(=O)C(C)(C)C)C4)c2)cc1OC (stereo partly specified)	0.826 ± 0.14	–
C[C@H](CO)N1C[C@H](C)[C@@H](CN(C)C)OCc2ccccc2-c2c(n(C)c3ccccc23)C1=O	1.04 ± 0.08	–
O=C(C1CCOCC1)N1[C@H](CO)[C@@H](c2ccccc2)C12CN(Cc1cccc(Cl)c1)C2	1.1 ± 0.062	–
COc1cccc(S(=O)(=O)N2CC[C@H]3[C@H](CO)Nc4ccc(C#Cc5cccnc5)cc4[C@H]32)c1	1.11 ± 0.082	–
N#C[C@@H]1[C@@H](c2ccccc2C2=CCCCC2)[C@H](CO)N1S(=O)(=O)c1ccccc1	1.05 ± 0.1	–
CC(C)(C)S(=O)N1Cc2cc(C(=O)NCc3ccc4c(c3)OCO4)nc(-c3cccc(-c4cccc(F)c4)c3)c2[C@@H]1CCO (stereo partly specified)	1.04 ± 0.015	–
Cc1noc(C)c1S(=O)(=O)N(C)C[C@@H]1OCCCC[C@@H](C)Oc2ccc(N(C)C)cc2C(=O)N([C@@H](C)CO)C[C@H]1C	0.635 ± 0.13	–
